# Data: PubChem BioAssay (Tox21)
# Results filed as inconclusive are left out. Where a call stands in place of a potency, no number is given. A number with no mark means an inactive call. Active and inactive are the calls of the source. Calls come from the whole dose curve; as a rule, active = well fitted cell-killing curve with a large enough effect in the repeat runs; inconclusive = weak or mixed curves, or effect the other way; inactive = flat fitted curve, though single readings scatter.
# Assays:
# [1] = cAMP Responsive Elements (CRE) small molecule antagonists, cell-based qHTS assay: qHTS cell viability counter screen (AID 2060913); settings: CRE-bla HEK293T viability, CellTiter-Glo luminescence, 5 h; series mostly up to 92.4 µM; note: nearly all actives have a fitted effect of over 40% in size
# In short: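 HEK293T CRE-bla, 2,000 cells/well, 18 h preincubation; cpd in DMSO + NKH477 0.25 uM final, 3 h 37 C/5% CO2; LiveBLAzer 2 h RT, then CellTiter-Glo 30 min RT, luminescence.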
# [2] = cAMP Responsive Elements (CRE) small molecule agonists, cell-based qHTS assay: qHTS cell viability counter screen (AID 2060914); settings: CRE-bla HEK293T viability, CellTiter-Glo luminescence, 5 h; series mostly up to 92.4 µM; note: nearly all actives have a fitted effect of over 50% in size
# In short: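 Luminescence read-out (CellTiter-Glo, 30 min RT) of ATP-based viability in CRE-bla HEK 293T cells, run in the same wells as the β-lactamase reporter assay after 3 h compound treatment at 37 °C.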
# Potency is the fitted concentration of half-maximal effect.
Compound,Potency [1],Potency [2],"viability change, negative = cytotoxic [1]","activity change, negative = cytotoxicity [2]"
C=Cc1ccc(C)cc1,inactive,inactive,,
O=S1(=O)CCCC1,inactive,inactive,,
CN(Cc1cc(Br)cc(Br)c1N)C1CCCCC1,inactive,inactive,,
O=C(O)c1ccc(O)c(O)c1,inactive,inactive,,
Cc1ccc(N)c([N+](=O)[O-])c1,inactive,inactive,,
CC1=C(/C=C/C(C)=C/C=C/C(C)=C/C(=O)Nc2ccc(O)cc2)C(C)(C)CCC1,inactive,inactive,,
C[Si](C)(C)O[Si](O)(O)O,inactive,inactive,,
O=C(O)CCc1ccccc1,inactive,inactive,,
CCC(=O)C1CC(C(C)C)CC=C1C (centres undefined),inactive,inactive,,
COC(=O)C1=C(C)NC(C)=C(C(=O)OC)C1c1ccccc1[N+](=O)[O-],inactive,inactive,,
CCCCCC/C=C/CCCCCCCC(=O)O,inactive,inactive,,
CCCCCC/C=C/C(=O)OC,inactive,inactive,,
CCN(CC)C(=O)N1CCN(C)CC1,inactive,inactive,,
CC(C)(C)c1ccc(C=O)cc1,inactive,inactive,,
CCC1=C[C@@H]2CN(C1)Cc1c([nH]c3ccccc13)[C@@](C(=O)OC)(c1cc3c(cc1OC)N(C)[C@H]1[C@@](O)(C(=O)OC)[C@H](OC(C)=O)[C@]4(CC)C=CCN5CC[C@]31[C@@H]54)C2,inactive,inactive,,
O=C(O)c1cccc(C[C@@H]2COc3ccc(OCc4nc5cc(F)ccc5s4)cc3[C@@H]2O)c1,inactive,inactive,,
CCN(CC)CCOC(=O)c1ccc(N)cc1,inactive,inactive,,
Nc1ccn([C@@H]2O[C@H](CO)[C@@H](O)[C@@H]2O)c(=O)n1,inactive,inactive,,
CCOC(=O)C1=C(C)NC(C)=C(C(=O)OC)C1c1cccc([N+](=O)[O-])c1 (centres undefined),inactive,inactive,,
CCN(CCC#N)c1ccc(N=Nc2ccc([N+](=O)[O-])cc2)cc1,inactive,inactive,,
Cc1ccc2oc(=O)ccc2c1,inactive,inactive,,
CCOc1ccc(NC(=O)OC(C)C)cc1OCC,inactive,inactive,,
NCCO,inactive,inactive,,

Compound,Potency [1],Potency [2],"viability change, negative = cytotoxic [1]","activity change, negative = cytotoxicity [2]"
Cc1cccc(C)c1OCC(=O)N[C@@H](Cc1ccccc1)[C@@H](O)C[C@H](Cc1ccccc1)NC(=O)[C@H](C(C)C)N1CCCNC1=O,inactive,inactive,,
CN(C)CCOC(C)(c1ccccc1)c1ccccn1 (centres undefined),inactive,inactive,,
OCC(O)[C@@H](O)[C@H](O)[C@H](O)CO[C@H]1O[C@H](CO)[C@@H](O)[C@H](O)[C@H]1O (some centres undefined),inactive,inactive,,
Clc1cccc(Cl)n1,inactive,inactive,,
NCC[C@H](O)C(=O)N[C@@H]1C[C@H](N)[C@@H](O[C@H]2O[C@H](CN)[C@@H](O)[C@H](O)[C@H]2O)[C@H](O)[C@H]1O[C@H]1O[C@H](CO)[C@@H](O)[C@H](N)[C@H]1O,,,0.2% [at 0.349 µM],-8.14% [at 0.349 µM]
C/C(=C\c1ccc(C(=O)O)cc1)c1ccc2c(c1)C(C)(C)CCC2(C)C,inactive,inactive,,
Cn1c(=O)[nH]c2ncn(C)c2c1=O,inactive,inactive,,
CC(=O)OCC(=O)[C@@]12OC(C)(C)O[C@@H]1C[C@H]1[C@@H]3C[C@H](F)C4=CC(=O)C=C[C@]4(C)[C@@]3(F)[C@@H](O)C[C@@]12C,inactive,inactive,,
CC(C)(c1ccccc1)c1ccccc1,inactive,inactive,,
Cc1cc(NC(=O)C2=C(O)c3ccccc3S(=O)(=O)N2C)no1,inactive,inactive,,
O=c1cccc[nH]1,inactive,inactive,,
CCN(CC)CCCC(C)Nc1c2ccc(Cl)cc2nc2ccc(OC)cc12 (centres undefined),inactive,inactive,,
NS(=O)(=O)Cc1noc2ccccc12,inactive,inactive,,
Nc1ccc(S(N)(=O)=O)cc1,inactive,inactive,,
CO/N=C(/C(=O)N[C@@H]1C(=O)N2C(C(=O)[O-])=C(C[n+]3ccn4ncccc43)CS[C@H]12)c1nsc(N)n1,inactive,inactive,,
CCOC(=O)/C=C/C(=O)OCC,inactive,inactive,,
Cc1ccc(CO)cc1,inactive,inactive,,
C=CC(=O)OCCOCCOCC,inactive,inactive,,
Brc1cc(Oc2cc(Br)c(Br)c(Br)c2Br)c(Br)c(Br)c1Br,inactive,inactive,,
CCc1cc(Cl)c(OC)c(C(=O)NC[C@@H]2CCCN2CC)c1O,inactive,inactive,,
CC(=O)CC/C=C(\C)CCC=C(C)C,inactive,inactive,,
CC1CCCNC1 (centres undefined),inactive,inactive,,
O=C1C(O)=C(O)C(=O)C(O)=C1O,inactive,inactive,,

Compound,Potency [1],Potency [2],"viability change, negative = cytotoxic [1]","activity change, negative = cytotoxicity [2]"
OCCO,inactive,inactive,,
C=CC(=O)OCCOC1C2CCC1C1CC=CC12 (centres undefined),,,9.26% [at 18.9 µM],-3.05% [at 18.9 µM]
C[C@@H]1CC[C@@]2(OC1)O[C@H]1C[C@H]3[C@@H]4CC[C@H]5C[C@@H](O)CC[C@]5(C)[C@H]4CC(=O)[C@]3(C)[C@H]1[C@@H]2C,,,0.912% [at 8.39 µM],-1.47% [at 8.39 µM]
O=C(O)c1cccc(Oc2ccccc2)c1,inactive,inactive,,
Cc1ccc([N+](=O)[O-])c(C)c1,inactive,inactive,,
C[C@@H](CN(C)C)CN1c2ccccc2Sc2ccccc21,inactive,inactive,,
CCOC(=O)CCCCCCCCC(=O)OCC,inactive,inactive,,
O=CN1CCOCC1,inactive,inactive,,
CC(C)C[C@H](NC(=O)OCC1c2ccccc2-c2ccccc21)C(=O)O,inactive,inactive,,
CC/C=C\C/C=C\C/C=C\CCCCCCCC(=O)OCC,inactive,inactive,,
Cc1ccc(S(=O)(=O)NCl)cc1,inactive,inactive,,
COP(=O)(OC)OC(c1ccc(Cl)cc1)P(=O)(OC)OC (centres undefined),inactive,inactive,,
COC(=O)C1CC(=O)C(C(=O)OC)CC1=O (centres undefined),,,18.8% [at 8.39 µM],-4.18% [at 8.39 µM]
CCCCCC1C(=O)CCC1CC(=O)OC (centres undefined),inactive,inactive,,
C=C(C)C(=O)OCC(C)(C)COC(=O)C(=C)C,inactive,inactive,,
O,inactive,inactive,,
COc1cccc([C@H](O)C2CCN(CCc3ccc(F)cc3)CC2)c1OC,inactive,inactive,,
CC(C)=CCC/C(C)=C\C#N,inactive,inactive,,
CO[Si](CCCNCCC[Si](OC)(OC)OC)(OC)OC,inactive,inactive,,
Nc1nc2c(ncn2CCC(CO)CO)c(=O)[nH]1,inactive,inactive,,
C=COCC(C)C,inactive,inactive,,
O=Cc1ccc(F)c(Br)c1,inactive,inactive,,
O=C1OC2(c3ccccc31)c1cc(Br)c(O)c(Br)c1Oc1c2cc(Br)c(O)c1Br,inactive,inactive,,

Compound,Potency [1],Potency [2],"viability change, negative = cytotoxic [1]","activity change, negative = cytotoxicity [2]"
CC(C)(C)c1cc(CO)cc(C(C)(C)C)c1O,inactive,inactive,,
CC(CN(C)C)C(C)(O)Cc1ccc(Cl)cc1 (centres undefined),inactive,inactive,,
CCN1CCCC1=O,inactive,inactive,,
ClCCl,inactive,inactive,,
CC(O)COC(C)(C)C (centres undefined),inactive,inactive,,
COC(=O)/C=C\C(=O)O,inactive,inactive,,
CC(=O)c1ccc(O)cc1,inactive,inactive,,
CC(C)c1ccc(C=O)cc1,inactive,inactive,,
C=C(C)[C@@H]1CC[C@@H](C)C[C@@H]1O,inactive,inactive,,
C=C(C)C(=O)OCCCC,inactive,inactive,,
O=[N+]([O-])c1ccc(F)cc1F,inactive,inactive,,
CN(C)N=Nc1ccccc1,inactive,inactive,,
NC(=O)c1cc[n+](CC2=C(C(=O)[O-])N3C(=O)[C@@H](NC(=O)Cc4cccs4)[C@H]3SC2)cc1,inactive,inactive,,
CCN(CC)CCOCCOC(=O)C1(c2ccccc2)CCCC1,inactive,inactive,,
O=C(CCS)OCC(COC(=O)CCS)(COC(=O)CCS)COC(=O)CCS,inactive,inactive,,
COc1cc(NS(=O)(=O)c2ccc(N)cc2)nc(OC)n1,inactive,inactive,,
Cc1ccccc1Br,inactive,inactive,,
COc1nc(C)nc(NC(=O)NS(=O)(=O)c2ccccc2OCCCl)n1,inactive,inactive,,
CCC(O)OC(O)CC (centres undefined),inactive,inactive,,
CCCCC(=O)N(C)C,inactive,inactive,,
CC(C)(C)[C@@H](O)[C@@H](Cc1ccc(Cl)cc1)n1cncn1,inactive,inactive,,
CCCCC/C=C\C/C=C\CCCCCCCC(=O)OC,inactive,inactive,,
CC(=O)CC(=O)N(C)C,inactive,inactive,,

Compound,Potency [1],Potency [2],"viability change, negative = cytotoxic [1]","activity change, negative = cytotoxicity [2]"
O=S(=O)(O)C(F)(F)F,inactive,inactive,,
CCNS(=O)(=O)c1ccc(C)cc1,inactive,inactive,,
Cc1cc(C)cc(N)c1,inactive,inactive,,
O=C(O)CS,inactive,inactive,,
CCOC(=O)C(C)O (centres undefined),inactive,inactive,,
O=CC1CC=CCC1 (centres undefined),inactive,inactive,,
CCCCCCCCC,inactive,inactive,,
O=C(O)CCCc1c[nH]c2ccccc12,inactive,inactive,,
C1CCC2OC2C1 (centres undefined),inactive,inactive,,
O=C1O[C@@H]2[C@@H](O)[C@H](O)O[C@@H]2[C@H]1O,inactive,inactive,,
CC1=CC(=O)/C(=C(/C)O)C(=O)O1,inactive,inactive,,
ClCCCl,inactive,inactive,,
COc1ccc([N+](=O)[O-])cc1N,inactive,inactive,,
CCCCOC(=O)[C@@H](C)Oc1ccc(Oc2ccc(C(F)(F)F)cn2)cc1,inactive,inactive,,
CCCC(c1cc(C(C)(C)C)c(O)cc1C)c1cc(C(C)(C)C)c(O)cc1C,24.6 µM (active),31 µM (active),,
CCOc1nc(F)cc2nc(S(=O)(=O)Nc3c(Cl)cccc3C(=O)OC)nn12,inactive,inactive,,
CC(=O)Nc1ccc(N=Nc2cc(C)ccc2O)cc1,inactive,inactive,,
O=C1Nc2ccc([N+](=O)[O-])cc2C1=O,inactive,inactive,,
C=CCS(=O)(=O)O,inactive,inactive,,
CC(C)CCOCc1ccccc1,inactive,inactive,,
